# From article PMC7862700, “An all-to-all approach to the identification of sequence-specific readers for epigenetic DNA modifications on cytosine”
# Assays:
# Assay in all cases: DAPPL (digital affinity profiling via proximity ligation, sequencing); 10 mM Tris-HCl pH 7.5, 50 mM NaCl, 1 mM DTT, 4% glycerol, room temperature, 30 min; GST-TFs on glutathione beads, 16-mer random dsDNA library, 0.1% formaldehyde crosslink after washing; high values mean tight binding
# Settings in all cases: protein: recombinant; tags: N-terminal GST; dsDNA, one strand shown
# FLI1 = target: T1, FLI1 (Homo sapiens, UniProt Q01543 1-452)
# T1 sequence: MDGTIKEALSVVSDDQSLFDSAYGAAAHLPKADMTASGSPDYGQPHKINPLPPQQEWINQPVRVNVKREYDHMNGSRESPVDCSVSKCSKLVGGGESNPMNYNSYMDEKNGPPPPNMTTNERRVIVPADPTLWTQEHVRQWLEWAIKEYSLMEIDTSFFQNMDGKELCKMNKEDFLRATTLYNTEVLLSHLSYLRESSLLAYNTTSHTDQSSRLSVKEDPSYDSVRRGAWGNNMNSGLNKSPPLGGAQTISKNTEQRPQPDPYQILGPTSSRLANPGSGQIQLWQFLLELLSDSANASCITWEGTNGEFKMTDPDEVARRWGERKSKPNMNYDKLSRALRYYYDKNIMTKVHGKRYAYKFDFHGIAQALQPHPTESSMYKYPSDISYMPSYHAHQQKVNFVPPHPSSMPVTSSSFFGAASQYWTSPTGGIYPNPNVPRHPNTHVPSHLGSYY
# How it was run: (§1)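 GST fusions of human transcription factors were expressed in yeast and captured with glutathione beads. Once given DNA barcodes and pooled alongside a tag-only sample, they were incubated for 30 min at room temperature with 200 nmole of a random double-stranded 16-mer DNA library in Tris/NaCl/DTT/glycerol buffer, then washed, crosslinked (0.1% formaldehyde), proximity-ligated, PCR-amplified and sequenced on an Illumina NextSeq500. The binding signal of each hexamer is its read frequency for a factor divided by its frequency for the tag-only sample.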
# ELK1 = target: T2, ELK1 (Homo sapiens, UniProt P19419 1-428)
# T2 sequence: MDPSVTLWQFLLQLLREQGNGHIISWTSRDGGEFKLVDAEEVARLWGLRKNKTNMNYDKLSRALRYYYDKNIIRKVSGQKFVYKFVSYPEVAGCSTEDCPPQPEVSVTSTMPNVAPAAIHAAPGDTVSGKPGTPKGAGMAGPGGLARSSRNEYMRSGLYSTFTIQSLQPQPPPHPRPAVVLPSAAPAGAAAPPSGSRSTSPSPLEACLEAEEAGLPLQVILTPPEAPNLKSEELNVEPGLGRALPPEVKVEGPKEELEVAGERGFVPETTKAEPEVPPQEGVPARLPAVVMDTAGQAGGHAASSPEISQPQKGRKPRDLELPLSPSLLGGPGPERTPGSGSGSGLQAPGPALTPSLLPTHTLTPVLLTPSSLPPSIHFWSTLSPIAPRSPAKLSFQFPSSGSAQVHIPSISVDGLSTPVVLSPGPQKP
# How it was run: as §1
# GABPA = target: T3, GABPA (Homo sapiens, UniProt Q06546 1-454)
# T3 sequence: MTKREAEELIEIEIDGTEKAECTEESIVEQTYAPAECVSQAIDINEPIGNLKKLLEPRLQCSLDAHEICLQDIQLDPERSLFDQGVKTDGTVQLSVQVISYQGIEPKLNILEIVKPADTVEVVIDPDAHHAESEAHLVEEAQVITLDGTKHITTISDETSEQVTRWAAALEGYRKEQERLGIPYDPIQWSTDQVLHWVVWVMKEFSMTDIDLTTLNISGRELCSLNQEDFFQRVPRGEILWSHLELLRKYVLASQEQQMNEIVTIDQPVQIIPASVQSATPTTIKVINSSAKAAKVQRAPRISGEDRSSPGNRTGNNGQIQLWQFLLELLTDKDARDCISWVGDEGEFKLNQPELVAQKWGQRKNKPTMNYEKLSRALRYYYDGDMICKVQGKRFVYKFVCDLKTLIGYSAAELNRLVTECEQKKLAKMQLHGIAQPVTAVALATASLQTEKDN
# How it was run: as §1
# ERG = target: T4, ERG (Homo sapiens, UniProt P11308 1-479)
# T4 sequence: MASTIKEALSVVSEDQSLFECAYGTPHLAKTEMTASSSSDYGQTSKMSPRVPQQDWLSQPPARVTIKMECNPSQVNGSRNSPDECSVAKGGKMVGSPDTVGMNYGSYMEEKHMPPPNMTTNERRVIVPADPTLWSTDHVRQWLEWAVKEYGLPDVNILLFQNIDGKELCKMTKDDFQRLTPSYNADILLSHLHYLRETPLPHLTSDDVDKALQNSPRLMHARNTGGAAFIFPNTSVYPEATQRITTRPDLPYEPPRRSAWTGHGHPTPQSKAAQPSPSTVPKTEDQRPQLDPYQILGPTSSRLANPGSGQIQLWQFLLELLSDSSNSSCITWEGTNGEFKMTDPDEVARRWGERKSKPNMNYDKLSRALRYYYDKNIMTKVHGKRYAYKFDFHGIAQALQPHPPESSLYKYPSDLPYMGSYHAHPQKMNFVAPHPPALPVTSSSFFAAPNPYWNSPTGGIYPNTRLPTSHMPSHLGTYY
# How it was run: as §1
# ELF1 = ELF1 (Homo sapiens, UniProt P32519 1-619)
# Chain of ELF1 (P32519 whole entry): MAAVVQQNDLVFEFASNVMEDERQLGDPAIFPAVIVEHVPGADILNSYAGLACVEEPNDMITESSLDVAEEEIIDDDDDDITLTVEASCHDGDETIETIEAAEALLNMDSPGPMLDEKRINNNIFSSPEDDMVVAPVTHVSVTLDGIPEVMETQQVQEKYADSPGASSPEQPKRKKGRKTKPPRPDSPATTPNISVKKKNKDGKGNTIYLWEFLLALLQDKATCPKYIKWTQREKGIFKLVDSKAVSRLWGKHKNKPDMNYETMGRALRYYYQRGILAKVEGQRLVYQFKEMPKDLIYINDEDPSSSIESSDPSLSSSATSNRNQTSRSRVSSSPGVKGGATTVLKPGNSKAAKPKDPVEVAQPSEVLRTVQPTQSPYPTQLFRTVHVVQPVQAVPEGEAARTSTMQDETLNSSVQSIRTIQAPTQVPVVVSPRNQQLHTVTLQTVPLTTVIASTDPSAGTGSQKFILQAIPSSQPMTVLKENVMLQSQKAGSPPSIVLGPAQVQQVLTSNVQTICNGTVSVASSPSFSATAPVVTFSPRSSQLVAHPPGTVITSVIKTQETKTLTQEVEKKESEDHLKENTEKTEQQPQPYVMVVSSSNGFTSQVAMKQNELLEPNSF
# How it was run: as §1
# EHF = target: T5, EHF (Homo sapiens, UniProt Q9NZC4 1-300)
# T5 sequence: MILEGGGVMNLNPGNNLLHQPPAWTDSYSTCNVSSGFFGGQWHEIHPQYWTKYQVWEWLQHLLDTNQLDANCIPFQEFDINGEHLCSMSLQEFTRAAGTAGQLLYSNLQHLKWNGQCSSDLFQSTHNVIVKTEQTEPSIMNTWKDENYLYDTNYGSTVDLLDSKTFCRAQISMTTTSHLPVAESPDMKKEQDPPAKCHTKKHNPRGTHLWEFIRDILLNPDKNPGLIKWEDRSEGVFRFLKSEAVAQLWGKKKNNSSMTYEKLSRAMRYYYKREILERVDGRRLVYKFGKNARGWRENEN
# How it was run: as §1
# SPI1 = SPI1 (Homo sapiens, UniProt P17947 1-270)
# How it was run: as §1
# SPIB = SPIB (Homo sapiens, UniProt Q01892 1-262)
# Chain of SPIB (Q01892 whole entry): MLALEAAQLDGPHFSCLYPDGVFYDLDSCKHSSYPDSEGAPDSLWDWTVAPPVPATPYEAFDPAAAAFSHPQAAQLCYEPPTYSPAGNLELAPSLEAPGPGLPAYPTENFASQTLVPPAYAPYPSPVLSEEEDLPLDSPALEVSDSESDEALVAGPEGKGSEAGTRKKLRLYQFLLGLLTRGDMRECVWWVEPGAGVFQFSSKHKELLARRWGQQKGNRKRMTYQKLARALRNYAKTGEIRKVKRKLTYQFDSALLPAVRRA
# How it was run: as §1
# ELK3 = target: T6, ELK3 (Homo sapiens, UniProt P41970 1-407)
# T6 sequence: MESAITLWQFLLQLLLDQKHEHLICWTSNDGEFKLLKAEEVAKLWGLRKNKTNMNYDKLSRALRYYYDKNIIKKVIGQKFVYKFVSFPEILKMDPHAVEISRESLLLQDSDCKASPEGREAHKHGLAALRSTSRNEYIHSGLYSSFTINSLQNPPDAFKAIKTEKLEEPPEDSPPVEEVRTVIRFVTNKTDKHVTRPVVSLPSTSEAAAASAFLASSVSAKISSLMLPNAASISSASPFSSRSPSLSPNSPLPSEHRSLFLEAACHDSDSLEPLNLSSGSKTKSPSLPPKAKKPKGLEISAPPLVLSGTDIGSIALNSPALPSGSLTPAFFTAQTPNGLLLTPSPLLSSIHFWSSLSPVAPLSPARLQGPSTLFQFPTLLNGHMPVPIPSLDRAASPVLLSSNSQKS
# How it was run: as §1
# FEV = target: T7, FEV (Homo sapiens, UniProt Q99581 1-238)
# T7 sequence: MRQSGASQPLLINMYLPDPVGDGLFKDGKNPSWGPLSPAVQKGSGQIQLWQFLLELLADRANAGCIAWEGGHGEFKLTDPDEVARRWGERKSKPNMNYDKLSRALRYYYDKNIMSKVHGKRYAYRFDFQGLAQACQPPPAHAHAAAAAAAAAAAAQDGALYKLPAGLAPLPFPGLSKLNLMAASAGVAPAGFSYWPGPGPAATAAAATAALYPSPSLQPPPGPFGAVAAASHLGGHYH
# How it was run: as §1
# ETV5 = ETV5 (Homo sapiens, UniProt P41161 1-510)
# Chain of ETV5 (P41161 whole entry): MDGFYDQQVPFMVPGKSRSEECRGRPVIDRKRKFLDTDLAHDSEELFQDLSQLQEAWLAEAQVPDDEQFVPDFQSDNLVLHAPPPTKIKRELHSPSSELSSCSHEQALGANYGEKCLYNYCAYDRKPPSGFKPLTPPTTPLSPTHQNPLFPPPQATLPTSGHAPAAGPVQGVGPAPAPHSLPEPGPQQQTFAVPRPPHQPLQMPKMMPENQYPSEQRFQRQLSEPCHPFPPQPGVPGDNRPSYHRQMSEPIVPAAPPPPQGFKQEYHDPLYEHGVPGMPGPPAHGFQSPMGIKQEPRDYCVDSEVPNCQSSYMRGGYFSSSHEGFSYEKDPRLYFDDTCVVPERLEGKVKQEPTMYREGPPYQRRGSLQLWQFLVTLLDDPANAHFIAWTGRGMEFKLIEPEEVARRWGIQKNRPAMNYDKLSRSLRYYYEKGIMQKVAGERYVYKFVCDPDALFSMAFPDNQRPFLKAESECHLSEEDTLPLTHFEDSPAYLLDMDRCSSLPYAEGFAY
# How it was run: as §1
# ELF4 = ELF4 (Homo sapiens, UniProt Q99607 1-663)
# Chain of ELF4 (Q99607 whole entry): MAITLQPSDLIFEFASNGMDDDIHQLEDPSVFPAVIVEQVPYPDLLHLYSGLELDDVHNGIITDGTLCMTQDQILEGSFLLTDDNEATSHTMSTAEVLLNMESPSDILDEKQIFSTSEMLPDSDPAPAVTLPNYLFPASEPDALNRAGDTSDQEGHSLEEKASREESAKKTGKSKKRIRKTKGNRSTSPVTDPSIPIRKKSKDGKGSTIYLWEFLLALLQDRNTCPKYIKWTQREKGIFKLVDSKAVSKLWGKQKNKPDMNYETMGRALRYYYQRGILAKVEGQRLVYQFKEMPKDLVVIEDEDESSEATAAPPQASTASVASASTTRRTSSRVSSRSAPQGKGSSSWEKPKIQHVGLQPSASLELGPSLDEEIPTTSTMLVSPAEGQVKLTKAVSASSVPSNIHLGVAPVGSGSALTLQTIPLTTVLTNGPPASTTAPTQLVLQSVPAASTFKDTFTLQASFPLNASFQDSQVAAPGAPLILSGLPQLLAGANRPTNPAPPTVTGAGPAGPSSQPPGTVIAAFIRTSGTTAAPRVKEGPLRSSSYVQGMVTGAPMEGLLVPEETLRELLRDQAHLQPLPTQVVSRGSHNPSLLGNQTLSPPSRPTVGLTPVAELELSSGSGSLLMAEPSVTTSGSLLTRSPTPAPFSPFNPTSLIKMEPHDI
# How it was run: as §1
# ETV1 = ETV1 (Homo sapiens, UniProt P50549 1-477)
# Chain of ETV1 (P50549 whole entry): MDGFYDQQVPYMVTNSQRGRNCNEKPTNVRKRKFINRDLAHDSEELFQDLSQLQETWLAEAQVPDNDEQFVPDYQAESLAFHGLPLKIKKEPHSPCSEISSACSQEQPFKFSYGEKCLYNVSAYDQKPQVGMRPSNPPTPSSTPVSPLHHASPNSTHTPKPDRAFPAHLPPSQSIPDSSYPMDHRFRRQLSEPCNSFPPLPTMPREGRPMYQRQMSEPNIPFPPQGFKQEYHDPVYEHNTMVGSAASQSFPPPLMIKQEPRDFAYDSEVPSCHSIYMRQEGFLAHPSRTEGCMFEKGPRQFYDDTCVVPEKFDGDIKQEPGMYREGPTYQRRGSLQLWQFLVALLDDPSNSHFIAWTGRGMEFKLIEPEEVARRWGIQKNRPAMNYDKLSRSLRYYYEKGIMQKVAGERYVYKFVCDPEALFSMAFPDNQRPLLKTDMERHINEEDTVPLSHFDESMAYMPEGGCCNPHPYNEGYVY
# How it was run: as §1
# ERF = target: T8, ERF (Homo sapiens, UniProt P50548 1-548)
# T8 sequence: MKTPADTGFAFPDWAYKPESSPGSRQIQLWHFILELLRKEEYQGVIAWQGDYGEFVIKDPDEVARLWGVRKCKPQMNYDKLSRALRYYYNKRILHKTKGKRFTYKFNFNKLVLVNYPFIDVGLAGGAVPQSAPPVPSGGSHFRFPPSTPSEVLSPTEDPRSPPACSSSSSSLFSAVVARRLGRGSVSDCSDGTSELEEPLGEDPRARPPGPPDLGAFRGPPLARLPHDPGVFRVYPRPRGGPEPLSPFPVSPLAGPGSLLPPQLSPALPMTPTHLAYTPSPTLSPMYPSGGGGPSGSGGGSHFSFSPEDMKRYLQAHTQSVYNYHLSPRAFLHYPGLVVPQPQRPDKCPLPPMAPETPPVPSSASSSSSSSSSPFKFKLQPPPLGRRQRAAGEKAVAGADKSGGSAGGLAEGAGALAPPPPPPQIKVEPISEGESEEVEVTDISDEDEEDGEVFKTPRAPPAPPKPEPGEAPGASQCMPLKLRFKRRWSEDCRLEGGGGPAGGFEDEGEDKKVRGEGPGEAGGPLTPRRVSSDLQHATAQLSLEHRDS
# How it was run: as §1
# ETV3L = target: T9, ETV3L (Homo sapiens, UniProt Q6ZN32 1-361)
# T9 sequence: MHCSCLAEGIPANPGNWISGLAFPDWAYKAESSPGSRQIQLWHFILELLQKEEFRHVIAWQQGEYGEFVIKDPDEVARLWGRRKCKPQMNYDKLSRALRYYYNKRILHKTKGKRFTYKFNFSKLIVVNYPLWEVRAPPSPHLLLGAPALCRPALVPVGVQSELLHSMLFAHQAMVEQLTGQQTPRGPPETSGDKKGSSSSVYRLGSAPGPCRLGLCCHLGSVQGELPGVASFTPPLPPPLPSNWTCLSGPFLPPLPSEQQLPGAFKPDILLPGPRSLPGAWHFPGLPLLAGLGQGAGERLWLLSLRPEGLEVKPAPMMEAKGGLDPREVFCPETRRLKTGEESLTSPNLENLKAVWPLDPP
# How it was run: as §1
# ETS2 = target: T10, ETS2 (Homo sapiens, UniProt P15036 1-469)
# T10 sequence: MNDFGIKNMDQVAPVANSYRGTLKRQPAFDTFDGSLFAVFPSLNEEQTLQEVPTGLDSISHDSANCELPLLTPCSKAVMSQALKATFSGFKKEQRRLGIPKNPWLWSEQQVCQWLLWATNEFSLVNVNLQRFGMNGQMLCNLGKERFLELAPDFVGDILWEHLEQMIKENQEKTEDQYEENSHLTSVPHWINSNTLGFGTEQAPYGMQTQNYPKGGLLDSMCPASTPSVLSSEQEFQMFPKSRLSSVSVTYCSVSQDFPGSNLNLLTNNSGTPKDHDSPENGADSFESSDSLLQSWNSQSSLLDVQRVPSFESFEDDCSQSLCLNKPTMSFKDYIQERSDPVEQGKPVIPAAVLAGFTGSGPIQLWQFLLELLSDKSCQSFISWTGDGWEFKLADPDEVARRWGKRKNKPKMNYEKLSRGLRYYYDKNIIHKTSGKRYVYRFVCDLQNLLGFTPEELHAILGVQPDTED
# How it was run: as §1
# ELF5 = target: T11, ELF5 (Homo sapiens, UniProt Q9UKW6-2 1-255)
# T11 sequence: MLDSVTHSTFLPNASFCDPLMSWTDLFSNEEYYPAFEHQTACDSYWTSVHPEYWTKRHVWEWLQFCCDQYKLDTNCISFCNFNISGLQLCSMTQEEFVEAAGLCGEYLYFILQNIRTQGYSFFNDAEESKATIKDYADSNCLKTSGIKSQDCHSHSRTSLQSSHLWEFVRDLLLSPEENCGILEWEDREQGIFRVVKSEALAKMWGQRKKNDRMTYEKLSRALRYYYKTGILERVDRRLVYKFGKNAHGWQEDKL
# How it was run: as §1
# ETV3 = target: T12, ETV3 (Homo sapiens, UniProt P41162-2 1-143)
# T12 sequence: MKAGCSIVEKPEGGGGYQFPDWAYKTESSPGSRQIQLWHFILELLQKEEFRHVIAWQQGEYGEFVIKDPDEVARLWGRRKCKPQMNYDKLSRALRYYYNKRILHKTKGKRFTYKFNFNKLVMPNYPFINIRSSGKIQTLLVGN
# How it was run: as §1
# ETV6 = ETV6 (Homo sapiens, UniProt P41212 1-452)
# Chain of ETV6 (P41212 whole entry): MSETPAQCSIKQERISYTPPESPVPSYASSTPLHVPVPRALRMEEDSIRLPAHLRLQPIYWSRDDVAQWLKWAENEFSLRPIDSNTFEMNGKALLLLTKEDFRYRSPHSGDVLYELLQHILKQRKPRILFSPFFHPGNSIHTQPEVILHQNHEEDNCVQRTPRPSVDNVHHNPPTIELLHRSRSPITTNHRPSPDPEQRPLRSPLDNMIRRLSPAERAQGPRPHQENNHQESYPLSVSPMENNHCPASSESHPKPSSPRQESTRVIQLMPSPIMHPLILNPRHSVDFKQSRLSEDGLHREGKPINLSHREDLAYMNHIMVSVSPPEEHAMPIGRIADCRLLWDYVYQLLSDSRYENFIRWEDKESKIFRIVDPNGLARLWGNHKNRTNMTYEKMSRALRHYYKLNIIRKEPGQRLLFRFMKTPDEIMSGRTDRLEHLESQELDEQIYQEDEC
# How it was run: as §1
sequence,measurement,setting,value
CATGAC,binding signal,FLI1,"1.23 fold enrichment (6-mer frequency, TF over GST control)"
same,binding signal,ELK1,"1.18 fold enrichment (6-mer frequency, TF over GST control)"
same,binding signal,GABPA,"1.34 fold enrichment (6-mer frequency, TF over GST control)"
same,binding signal,ERG,"1.14 fold enrichment (6-mer frequency, TF over GST control)"
same,binding signal,ELF1,"1.18 fold enrichment (6-mer frequency, TF over GST control)"
same,binding signal,EHF,"1.25 fold enrichment (6-mer frequency, TF over GST control)"
same,binding signal,SPI1,"1.28 fold enrichment (6-mer frequency, TF over GST control)"
same,binding signal,SPIB,"1.16 fold enrichment (6-mer frequency, TF over GST control)"
same,binding signal,ELK3,"1.17 fold enrichment (6-mer frequency, TF over GST control)"
same,binding signal,FEV,"1.17 fold enrichment (6-mer frequency, TF over GST control)"
same,binding signal,ETV5,"1.24 fold enrichment (6-mer frequency, TF over GST control)"
same,binding signal,ELF4,"1.28 fold enrichment (6-mer frequency, TF over GST control)"
same,binding signal,ETV1,"1.13 fold enrichment (6-mer frequency, TF over GST control)"
same,binding signal,ERF,"1.18 fold enrichment (6-mer frequency, TF over GST control)"
same,binding signal,ETV3L,"1.13 fold enrichment (6-mer frequency, TF over GST control)"
same,binding signal,ETS2,"1.2 fold enrichment (6-mer frequency, TF over GST control)"
same,binding signal,ELF5,"1.12 fold enrichment (6-mer frequency, TF over GST control)"
same,binding signal,ETV3,"1.13 fold enrichment (6-mer frequency, TF over GST control)"
same,binding signal,ETV6,"1.18 fold enrichment (6-mer frequency, TF over GST control)"
